According to PubChem BioAssay (Tox21):
“And” between values parts separate entries of the source, which are not always exact repeats. Identical values can stand only once. Inconclusive results are not listed. Entries that show only a call come without a potency. Where a structure was tested more than once in an assay, its records may differ in their call. The source made the active and inactive calls. Calls come from the whole dose curve; as a rule, active = well fitted curve in the direction sought with a large enough effect in the repeat runs; inconclusive = weak or mixed curves; inactive = no such curve, though single readings can be large; an effect the other way counts as inactive or inconclusive.

Columns and labels:
[1] = qHTS RealTime-Glo MT Cell Viability Assay in HepG2 cells - 40 hour (AID 1224870); note: nearly all actives have a fitted effect of over 50% in size; note: potency is the fitted concentration of half-maximal effect
In short: (§1)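 HepG2 cells mixed with RealTime-Glo MT reagents (NanoLuc plus cell-permeant prosubstrate) were seeded at 600 cells/well, incubated 5 h at 37 C/5% CO2, then pinned with compounds in DMSO; nonlytic luminescence tracked viability during 40 h treatment.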

[2] = A CellTox Green Cytotoxicity Assay to monitor cytotoxicity in HEK293 cells - 40 hour (AID 1224871); note: nearly all actives have a fitted effect of over 45% in size; note: potency is the fitted concentration of half-maximal effect
In short: (§2)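 Real-time, in one plate: 600 HEK293 cells/well with dead-cell DNA dye, pinned compound after 5 h, 37 C incubation over 40 h; viable cells give no appreciable fluorescence.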

[3] = qHTS RealTime-Glo MT Cell Viability Assay in HEK293 cells - 16 hour (AID 1224872); note: top concentration of the series differs between compounds; nearly all actives have a fitted effect of over 50% in size
In short: (§3)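 HEK293 cells were seeded at 600 cells/well together with NanoLuc luciferase and cell-permeant prosubstrate, preincubated 5 h at 37 C/5% CO2, then given compound in DMSO by pintool. Luminescence from viable-cell prosubstrate reduction was read repeatedly over 40 h.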

[4] = qHTS RealTime-Glo MT Cell Viability Assay in HepG2 cells - 8 hour (AID 1224873); note: nearly all actives have a fitted effect of over 55% in size
In short: as §1

[5] = qHTS RealTime-Glo MT Cell Viability Assay in HEK293 cells - 40 hour (AID 1224874); settings: RealTime-Glo luminescence; max response: stronger effect = lower value; note: nearly all actives have a fitted effect of over 50% in size; note: potency is the fitted concentration of half-maximal effect
In short: (§4)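 Kinetic, non-lysing viability readout. Seed HEK293 (600/well) with reagent, incubate 5 h at 37 C/5% CO2, pin 23 nL compound in DMSO, incubate at 37 C, read luminescence at 0, 8, 16, 24, 32, 40 h.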

[6] = A CellTox Green Cytotoxicity Assay to monitor cytotoxicity in HEK293 cells - 24 hour (AID 1224875); note: series mostly up to about 77 µM; nearly all actives have a fitted effect of over 45% in size
In short: as §2

[7] = A CellTox Green Cytotoxicity Assay to monitor cytotoxicity in HepG2 cells - 16 hour (AID 1224876); note: nearly all actives have a fitted effect of over 45% in size
In short: (§5)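 Cytotoxicity was tracked as dead-cell DNA fluorescence in HepG2 cells treated with test compounds at 37 C; each time-point value comes from one kinetic series spanning 0, 8, 16, 24, 32 and 40 h.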

[8] = qHTS RealTime-Glo MT Cell Viability Assay in HepG2 cells - 32 hour (AID 1224877); note: nearly all actives have a fitted effect of over 55% in size
In short: (§6)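 HepG2 cells were seeded at 600 cells/well together with NanoLuc luciferase and a cell-permeant prosubstrate, preincubated 5 h at 37 C/5% CO2, then pin-dosed with compounds in DMSO. Nonlytic luminescence from viable cells was read at each time point.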

[9] = A CellTox Green Cytotoxicity Assay to monitor cytotoxicity in HepG2 cells - 24 hour (AID 1224878); note: nearly all actives have a fitted effect of over 45% in size
In short: as §5

[10] = A CellTox Green Cytotoxicity Assay to monitor cytotoxicity in HepG2 cells - 40 hour (AID 1224879); note: nearly all actives have a fitted effect of over 40% in size; note: potency is the fitted concentration of half-maximal effect
In short: as §5

[11] = qHTS RealTime-Glo MT Cell Viability Assay in HEK293 cells - 0 hour (AID 1224880)
In short: as §4

[12] = A CellTox Green Cytotoxicity Assay to monitor cytotoxicity in HEK293 cells - 32 hour (AID 1224881); note: nearly all actives have a fitted effect of over 40% in size; note: potency is the fitted concentration of half-maximal effect
In short: as §2

[13] = A CellTox Green Cytotoxicity Assay to monitor cytotoxicity in HepG2 cells - 32 hour (AID 1224883); note: nearly all actives have a fitted effect of over 50% in size; note: potency is the fitted concentration of half-maximal effect
In short: as §5

[14] = A CellTox Green Cytotoxicity Assay to monitor cytotoxicity in HEK293 cells - 8 hour (AID 1224884); note: nearly all actives have a fitted effect of over 35% in size
In short: as §2

[15] = qHTS RealTime-Glo MT Cell Viability Assay in HepG2 cells - 16 hour (AID 1224885); note: nearly all actives have a fitted effect of over 50% in size
In short: as §6

[16] = qHTS RealTime-Glo MT Cell Viability Assay in HEK293 cells - 24 hour (AID 1224886); note: nearly all actives have a fitted effect of over 50% in size; note: potency is the fitted concentration of half-maximal effect
In short: as §3

[17] = A CellTox Green Cytotoxicity Assay to monitor cytotoxicity in HEK293 cells - 16 hour (AID 1224888); note: nearly all actives have a fitted effect of over 35% in size
In short: as §2

[18] = qHTS RealTime-Glo MT Cell Viability Assay in HepG2 cells - 0 hour (AID 1224889); note: nearly all actives have a fitted effect of over 50% in size; note: potency is the fitted concentration of half-maximal effect
In short: as §6

[19] = A CellTox Green Cytotoxicity Assay to monitor cytotoxicity in HepG2 cells - 0 hour (AID 1224882); note: nearly all actives have a fitted effect of over 35% in size
In short: as §5

[20] = qHTS RealTime-Glo MT Cell Viability Assay in HEK293 cells - 8 hour (AID 1224887)
In short: as §4

## Nc1ccc(S(=O)(=O)c2ccc(N)cc2)cc1
[1]
  Potency: inactive
[2]
  Potency: inactive
[3]
  Potency: inactive
[4]
  outcome: inactive
[5]
  max response: 3.77% (inactive) and -13.4% (inactive) and 9.1% (inactive)
[6]
  Potency: inactive
[7]
  Potency: inactive
[8]
  Potency: inactive
[9]
  Potency: inactive
[10]
  Potency: inactive
[11]
  Potency: inactive
[12]
  Potency: inactive
[13]
  Potency: inactive
[14]
  Potency: inactive
[15]
  Potency: inactive
[16]
  Potency: inactive
[17]
  Potency: inactive
[18]
  Potency: inactive

## CC(O)CN(CCN(CC(C)O)CC(C)O)CC(C)O (stereo not given)
[1]
  Potency: inactive
[2]
  Potency: inactive
[3]
  Potency: inactive
[4]
  outcome: inactive
[5]
  max response: 2.34% (inactive) and 10.6% (inactive) and -2.16% (inactive)
[6]
  Potency: inactive
[7]
  Potency: inactive
[8]
  Potency: inactive
[9]
  Potency: inactive
[10]
  Potency: inactive
[11]
  Potency: inactive
[12]
  Potency: inactive
[19]
  Potency: inactive
[13]
  Potency: inactive
[14]
  Potency: inactive
[15]
  Potency: inactive
[16]
  Potency: inactive
[18]
  Potency: inactive

## O=C(C1CCCCC1)N1CC(=O)N2CCc3ccccc3C2C1 (stereo not given)
[1]
  Potency: inactive
[2]
  Potency: inactive
[3]
  Potency: inactive
[4]
  outcome: inactive
[5]
  max response: -18.7% (inactive)
[6]
  Potency: inactive
[7]
  Potency: inactive
[8]
  Potency: inactive
[9]
  Potency: inactive
[10]
  Potency: inactive
[11]
  Potency: inactive
[12]
  Potency: inactive
[19]
  Potency: inactive
[13]
  Potency: inactive
[14]
  Potency: inactive
[15]
  Potency: inactive
[16]
  Potency: inactive
[20]
  Potency: inactive
[17]
  Potency: inactive
[18]
  Potency: inactive

## Oc1ccc(/C=C/c2cc(O)cc(O)c2)cc1
[1]
  Potency: inactive
[2]
  Potency: inactive
[3]
  Potency: inactive
[4]
  outcome: inactive
[5]
  Potency: 15.6 µM (active)
[6]
  Potency: inactive
[7]
  Potency: inactive
[8]
  Potency: inactive
[9]
  Potency: inactive
[11]
  Potency: inactive
[12]
  Potency: inactive
[14]
  Potency: inactive
[15]
  Potency: inactive
[17]
  Potency: inactive
[18]
  Potency: inactive

## C[C@]12C=CC(=O)C=C1CC[C@@H]1[C@@H]2[C@@H](O)C[C@@]2(C)[C@H]1CC[C@]2(O)C(=O)CO
[1]
  Potency: inactive
[2]
  Potency: inactive
[3]
  Potency: inactive
[4]
  outcome: inactive
[5]
  max response: -4.22% (inactive) and -3.97% (inactive) and 0.449% (inactive)
[6]
  Potency: inactive
[7]
  Potency: inactive
[8]
  Potency: inactive
[9]
  Potency: inactive
[10]
  Potency: inactive
[11]
  Potency: inactive
[12]
  Potency: inactive
[13]
  Potency: inactive
[14]
  Potency: inactive
[15]
  Potency: inactive
[16]
  Potency: inactive
[20]
  Potency: inactive
[17]
  Potency: inactive
[18]
  Potency: 21.6 µM (active) and 19.5 µM (active)

## CC1(C)[C@@H]2CC[C@@]1(C)C(=O)C2
[2]
  Potency: inactive and 7.56 µM (active)
[3]
  Potency: inactive
[4]
  outcome: inactive
[5]
  max response: 4.23% (inactive) and 1.62% (inactive) and -1.8% (inactive)
[6]
  Potency: inactive
[7]
  Potency: inactive
[8]
  Potency: inactive
[9]
  Potency: inactive
[10]
  Potency: inactive
[11]
  Potency: inactive
[12]
  Potency: inactive and 8.49 µM (active)
[19]
  Potency: inactive
[13]
  Potency: inactive
[14]
  Potency: inactive
[15]
  Potency: inactive
[16]
  Potency: inactive
[20]
  Potency: inactive
[17]
  Potency: inactive
[18]
  Potency: inactive

## CC(=O)Nc1nnc(S(N)(=O)=O)s1
[1]
  Potency: inactive
[2]
  Potency: inactive
[3]
  Potency: inactive
[4]
  outcome: inactive
[5]
  max response: 3.91% (inactive) and 1.75% (inactive) and 9.79% (inactive)
[6]
  Potency: inactive
[7]
  Potency: inactive
[8]
  Potency: inactive
[9]
  Potency: inactive
[10]
  Potency: inactive
[11]
  Potency: inactive
[12]
  Potency: inactive
[13]
  Potency: inactive
[14]
  Potency: inactive
[15]
  Potency: inactive
[16]
  Potency: inactive
[20]
  Potency: inactive
[17]
  Potency: inactive
[18]
  Potency: inactive

## NC(=O)NC1NC(=O)NC1=O (stereo not given)
[1]
  Potency: inactive
[2]
  Potency: inactive
[3]
  Potency: inactive
[4]
  outcome: inactive
[5]
  max response: 4.83% (inactive) and -16.4% (inactive) and 0.282% (inactive)
[6]
  Potency: inactive
[7]
  Potency: inactive
[8]
  Potency: inactive
[9]
  Potency: inactive
[10]
  Potency: inactive
[11]
  Potency: inactive
[12]
  Potency: inactive
[13]
  Potency: inactive
[14]
  Potency: inactive
[15]
  Potency: inactive
[16]
  Potency: inactive
[17]
  Potency: inactive
[18]
  Potency: inactive

## OC(Cn1cncn1)(Cn1cncn1)c1ccc(F)cc1F
[1]
  Potency: inactive
[2]
  Potency: inactive
[3]
  Potency: inactive
[4]
  outcome: inactive
[5]
  max response: 7.44% (inactive) and 0.305% (inactive) and 5.93% (inactive)
[6]
  Potency: inactive
[7]
  Potency: inactive
[8]
  Potency: inactive
[9]
  Potency: inactive
[10]
  Potency: inactive
[11]
  Potency: inactive
[12]
  Potency: inactive
[13]
  Potency: inactive
[14]
  Potency: inactive
[15]
  Potency: inactive
[16]
  Potency: inactive
[17]
  Potency: inactive
[18]
  Potency: inactive

## Cn1cc[nH]c1=S
[1]
  Potency: inactive
[2]
  Potency: inactive
[3]
  Potency: inactive
[4]
  outcome: inactive
[5]
  max response: -1.38% (inactive) and 17.2% (inactive) and 3.37% (inactive)
[6]
  Potency: inactive
[7]
  Potency: inactive
[8]
  Potency: inactive
[9]
  Potency: inactive
[10]
  Potency: inactive
[11]
  Potency: inactive
[12]
  Potency: inactive
[13]
  Potency: inactive
[14]
  Potency: inactive
[15]
  Potency: inactive
[16]
  Potency: inactive
[17]
  Potency: inactive
[18]
  Potency: inactive

## N=C(N)c1ccc(OCCCCCOc2ccc(C(=N)N)cc2)cc1
[1]
  Potency: 54.7 µM (active) and inactive
[2]
  Potency: 48.8 µM (active) and 46.8 µM (active) and inactive
[4]
  outcome: inactive
[5]
  Potency: 9.73 µM (active) and 16.6 µM (active) and 21.3 µM (active)
[6]
  Potency: inactive
[7]
  Potency: inactive
[8]
  Potency: inactive
[9]
  Potency: inactive
[10]
  Potency: 48.8 µM (active) and inactive
[11]
  Potency: inactive
[12]
  Potency: inactive
[19]
  Potency: inactive
[13]
  Potency: 48.8 µM (active) and inactive
[14]
  Potency: inactive
[15]
  Potency: inactive
[16]
  Potency: 19.4 µM (active) and 18.6 µM (active)
[17]
  Potency: inactive
[18]
  Potency: inactive

## C1N2CN3CN1CN(C2)C3
[1]
  Potency: inactive
[2]
  Potency: inactive
[3]
  Potency: inactive
[4]
  outcome: inactive
[5]
  max response: 5.73% (inactive) and 6.94% (inactive) and 0.249% (inactive)
[6]
  Potency: inactive
[7]
  Potency: inactive
[8]
  Potency: inactive
[9]
  Potency: inactive
[10]
  Potency: inactive
[11]
  Potency: inactive
[12]
  Potency: inactive
[19]
  Potency: inactive
[13]
  Potency: inactive
[14]
  Potency: inactive
[15]
  Potency: inactive
[16]
  Potency: inactive
[20]
  Potency: inactive
[17]
  Potency: inactive
[18]
  Potency: inactive
